Our source for the PBM binding z-score values is the supplement of paper PMC6555819.

The first experiment deals with PPARg:RXRa (NR concentration 180 nM, RXRa partner concentration 90 nM). Nature of the experiment: PBM binding z-score (relative to random genomic background probes); higher = stronger binding; sequences stand for … in GC…GCGATTGACAGCGTAGAATGAAGG
The gist of the method: (§1)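 Each nuclear receptor dimer, without ligand, was incubated for 1 h on custom Agilent 4×180K protein-binding microarrays. Binding was detected with antibodies against each partner (one per run), and scanned fluorescence was regression-normalized. The binding z-scores are referenced to random human genomic background probes.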
Sequence CAAACTAGGTCACCGGAAGGTCCAAGTCCGCATG registered a PBM binding z-score of 8.9.
Sequence TCTTGTAGATCATTAGAGGTTAAGAAAGTGCGCT showed a PBM binding z-score of -0.111.
Same read-out and setting: the result for TCTTGTAGATCAACAGGAGGCTAAGAAAGATCGA reads -0.179; that for TTAACAAGGTGAGCTGAGGTCGTTGATCCAACTC, 0.604; that for ACAGACAGGTGAGTGAAGCTAACTCAGCTGGACG, 0.546.
GCTGCTAGGTCAGGTTGGTCAGCTTACGGGTACG gave a PBM binding z-score of 0.483.
Same read-out and setting: the same measure for ACTAGCAGGCCAAGTTTGGGTCACACAAACAAAG: 0.563.
In the case of TCTTGTAGATCAATAGCGGTTAAGAAAGTGCGCT, the PBM binding z-score was -0.524.
Turning to ATCTCGAGGTAAGACTCAGTTCAGTGAAGAACGC, the PBM binding z-score was found to be 0.0104.
Still for that read-out and setting: the same measure for AGAATGAGGTTAATATCAGGGAAACAGAATACAT: 2.46; for GCTAGCAGGCCATTTGGGTCATTCAATGACGGGC: 0.533; for GATACAGGGCCAAGGCCAGAGTACGCGTATTGAT: 0.814.
The sequence CGAAATAGGTCAAGGACAGTGAATCTCCGCACGC returned a PBM binding z-score of 7.22.
Consider ATCTCTAGGTAAACAAGTTCAGTGAATGCCGAAC, for which the PBM binding z-score amounted to 0.677.
On to AGATGTAGGTTATCGGGTCATTCAGTTTGCGCAT, for which the PBM binding z-score came to 6.25.
The same measure, in the same setting: the result for TCGTGTAGGTTAGTCGGGGCATTCAGCCAACATA reads -0.0243.
On to TCTCAAAGTTCAAAGGTAACGTAAGTATCCACAC, for which the PBM binding z-score came to 4.77.
Still for that read-out and setting: the result for TCATATAGGTAAACAGATGAAAGTCCGTAAGTTA reads 1.36.
For CCTGCTAGGTCAGTGGTCAGCTAAAGCAGCTCGC, the PBM binding z-score stood at 1.53.
TAAACAGGGTCAAAGGCCAGAGTACGAATGTCGA gave a PBM binding z-score of 9.15.
The same measure, in the same setting: the same measure for AGGACGAGGGCACGCTGAGTTGATAGCAGAGTAG: 1.2; for GATACAGGGTCAGCTGGAGGCCAGAGTATGGAAA: 3.91.
CGTCCGAGGTCAGCAGGTCAGTGAAAGCGACGTG gave a PBM binding z-score of 5.32.
Turning to ATACCAAGGCGATCGTGAGGTCGTTGATACTAAC, the PBM binding z-score was 0.16.
TAGAGTAGGTTAGGGGCATTCAGAATGGCGTCGA displayed a PBM binding z-score of 2.29.
CCTTACGGGTCAACGTTATAGCACGGGTGGTACG gave a PBM binding z-score of 4.45.
On the same count and under the same terms, the result for ATACCAAGGTGATCGTAAGGTCGTTGATACTAAC reads 0.613.
ATACCAAGGTGATCGTGAGGTCGTGGATACTAAC yielded a PBM binding z-score of 0.846.
On to GCTCGGTGGACAAGGTCAGAGCTTTGTCCGTAGA, for which the PBM binding z-score is 0.0962.
For the sequence CCTAGCTGGTCAGGAGGTCACACACCGGATATGA, the PBM binding z-score stood at 2.84.
The sequence AGAATGAGGTTATTAAGTTCAGGGAATTGCGGTC returned a PBM binding z-score of 1.55.
As for TCTTGTAGATCAAAGGTTAACAAAGCCGAAGCCT, the PBM binding z-score was determined as 8.48.
CGTGCAAGGTCAGCAGGTCAGTGAAAGCGACGTG displayed a PBM binding z-score of 4.89.
Turning to GCGACTGGGGCATCAGCAGGTTACCAGAACTTAA, the PBM binding z-score is 0.791.
Turning to AGTCAAAGTTCATCTATGTAACGTAAGATATGCT, the PBM binding z-score worked out at 6.21.
As to AGTCATAGTTCAGGACGAGGTAACGTAAAGCACG, the PBM binding z-score was found to be 1.53.
As to AGTCAAAGTGCACTAGGTAACGTAAGATTCAGCT, the PBM binding z-score is 3.36.
Still for that read-out and setting: the same measure for TCGAGAAGGTTACCAATGGGGCATTCAGCTTTCT: 0.146; for TCTAGTTGGTCAAAGGTCACACAGTCGAAATGCG: 11.6; for CGAACTAGGTAATCCAGGACAGTGAATACATTGA: 1.56.

The subject of a further experiment is PPARg:RXRa 270nM:90nM, anti-RXR (NR concentration 270 nM, RXRa partner concentration 90 nM). Described as above. The gist of the method: as §1
Consider CAAACTAGGTCACCGGAAGGTCCAAGTCCGCATG, for which the PBM binding z-score came out at 7.31.
Same read-out and setting: the result for TCTTGTAGATCATTAGAGGTTAAGAAAGTGCGCT reads 1.81; that for TCTTGTAGATCAACAGGAGGCTAAGAAAGATCGA, 1.14; that for TTAACAAGGTGAGCTGAGGTCGTTGATCCAACTC, 0.987.
On the same count and under the same terms, the same measure for ACAGACAGGTGAGTGAAGCTAACTCAGCTGGACG: -0.404.
Sequence GCTGCTAGGTCAGGTTGGTCAGCTTACGGGTACG came in with a PBM binding z-score of 0.904.
The sequence ACTAGCAGGCCAAGTTTGGGTCACACAAACAAAG yielded a PBM binding z-score of 0.793.
In turn, TCTTGTAGATCAATAGCGGTTAAGAAAGTGCGCT yielded a PBM binding z-score of 1.28.
ATCTCGAGGTAAGACTCAGTTCAGTGAAGAACGC showed a PBM binding z-score of -0.287.
In the case of AGAATGAGGTTAATATCAGGGAAACAGAATACAT, the PBM binding z-score stood at 2.14.
GCTAGCAGGCCATTTGGGTCATTCAATGACGGGC displayed a PBM binding z-score of 0.233.
In the case of GATACAGGGCCAAGGCCAGAGTACGCGTATTGAT, the PBM binding z-score worked out at 0.25.
Regarding CGAAATAGGTCAAGGACAGTGAATCTCCGCACGC, the PBM binding z-score is 6.58.
Sequence ATCTCTAGGTAAACAAGTTCAGTGAATGCCGAAC had a PBM binding z-score of 0.774.
For the sequence AGATGTAGGTTATCGGGTCATTCAGTTTGCGCAT, the PBM binding z-score worked out at 5.84.
TCGTGTAGGTTAGTCGGGGCATTCAGCCAACATA came in with a PBM binding z-score of 1.38.
In turn, TCTCAAAGTTCAAAGGTAACGTAAGTATCCACAC gave a PBM binding z-score of 5.77.
With TCATATAGGTAAACAGATGAAAGTCCGTAAGTTA, the PBM binding z-score worked out at 2.08.
The same measure, in the same setting: the result for CCTGCTAGGTCAGTGGTCAGCTAAAGCAGCTCGC reads 2.58.
The same measure, in the same setting: the same measure for TAAACAGGGTCAAAGGCCAGAGTACGAATGTCGA: 8.05; for AGGACGAGGGCACGCTGAGTTGATAGCAGAGTAG: 0.43.
In turn, GATACAGGGTCAGCTGGAGGCCAGAGTATGGAAA returned a PBM binding z-score of 3.62.
For CGTCCGAGGTCAGCAGGTCAGTGAAAGCGACGTG, the PBM binding z-score was determined as 5.3.
ATACCAAGGCGATCGTGAGGTCGTTGATACTAAC: the PBM binding z-score is -0.337.
In turn, TAGAGTAGGTTAGGGGCATTCAGAATGGCGTCGA registered a PBM binding z-score of 3.01.
With CCTTACGGGTCAACGTTATAGCACGGGTGGTACG, the PBM binding z-score amounted to 4.48.
Turning to ATACCAAGGTGATCGTAAGGTCGTTGATACTAAC, the PBM binding z-score stood at 0.737.
In turn, ATACCAAGGTGATCGTGAGGTCGTGGATACTAAC came in with a PBM binding z-score of 0.784.
GCTCGGTGGACAAGGTCAGAGCTTTGTCCGTAGA: the PBM binding z-score is 1.14.
In the case of CCTAGCTGGTCAGGAGGTCACACACCGGATATGA, the PBM binding z-score came out at 3.59.
With AGAATGAGGTTATTAAGTTCAGGGAATTGCGGTC, the PBM binding z-score worked out at 2.1.
TCTTGTAGATCAAAGGTTAACAAAGCCGAAGCCT showed a PBM binding z-score of 8.41.
With CGTGCAAGGTCAGCAGGTCAGTGAAAGCGACGTG, the PBM binding z-score was 4.92.
For GCGACTGGGGCATCAGCAGGTTACCAGAACTTAA, the PBM binding z-score was 0.667.
The sequence AGTCAAAGTTCATCTATGTAACGTAAGATATGCT showed a PBM binding z-score of 5.9.
Take AGTCATAGTTCAGGACGAGGTAACGTAAAGCACG: the PBM binding z-score came to 1.53.
Sequence AGTCAAAGTGCACTAGGTAACGTAAGATTCAGCT came in with a PBM binding z-score of 3.28.
Take TCGAGAAGGTTACCAATGGGGCATTCAGCTTTCT: the PBM binding z-score was 1.49.
Same read-out and setting: the same measure for TCTAGTTGGTCAAAGGTCACACAGTCGAAATGCG: 9.15; for CGAACTAGGTAATCCAGGACAGTGAATACATTGA: 0.982.
